Rows were chosen to be rich in hits. Some 6.1% of all compounds tested hit in one or more screens of this group.
D1 antag: antagonists of human D1 dopamine receptor; P21728; HEK293 TREx D1 cells, calcium flux, dopamine EC80; stronger effect = lower value; activity change, negative = inhibition, % at 10 µM; hit rate 3.2% among 360,000; AID 504652; in the data active = activity change below about -30%; note: % is set by controls: 0 for no effect and ±100 for the full control effect
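Allosteric or orthosteric antagonism assessed as attenuation of the calcium response to EC80 dopamine, added 180 s after compound, in induced HEK293 Trex D1 cells loaded with no-wash calcium dye.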
D1 ag: agonists of human D1 dopamine receptor; P21728; HEK293 T-REx D1 cells, calcium flux, agonist mode; activation, % at 2 µM; hit rate 1% among 360,000; in the data active = activation above about 30%; note: 0% is about no effect
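Agonism was scored from calcium flux recorded over 180 s (1 read/s) after pintool compound addition, following a 10-cycle baseline. Cells were inducible force-coupled HEK293 TREx D1, plated overnight at 30 C and loaded with no-wash calcium dye.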
D1 potentiator: human D1 dopamine receptor positive modulation; AID 504651; potentiation, % at 10 µM; HEK293 TREx D1 cells, calcium flux, dopamine EC20 potentiation; hit rate 0.036% among 360,000; P21728; in the data active = potentiation above about 30%; note: 0% is about no effect
DRD3 antagonist: antagonists of human D3 dopamine receptor; P35462; D3R cells, DiscoveRx beta-arrestin luminescence, antagonist mode; stronger effect = lower value; max response, negative = inhibition, %; hit rate 2.5% among 360,000; AID 652054; in the data active = max response below about -50%; inconclusive = no clear call, values can overlap the other calls; note: % is set by controls: 0 for no effect and ±100 for the full control effect
Target sequence (P35462 whole entry, looked up): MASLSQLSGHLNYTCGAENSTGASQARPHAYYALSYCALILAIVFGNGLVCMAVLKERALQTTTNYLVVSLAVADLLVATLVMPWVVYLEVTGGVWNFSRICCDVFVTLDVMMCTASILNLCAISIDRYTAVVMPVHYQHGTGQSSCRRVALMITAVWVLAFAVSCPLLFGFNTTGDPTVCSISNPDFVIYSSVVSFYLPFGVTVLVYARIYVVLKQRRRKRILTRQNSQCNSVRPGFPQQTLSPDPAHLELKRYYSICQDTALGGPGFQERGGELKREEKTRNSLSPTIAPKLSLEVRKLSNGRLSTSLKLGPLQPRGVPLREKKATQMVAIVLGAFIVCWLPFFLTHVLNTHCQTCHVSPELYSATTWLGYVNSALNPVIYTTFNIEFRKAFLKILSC
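Cells expressing the human receptor were seeded at 1500 cells/well, incubated overnight at 37 degrees C in 5% CO2, then exposed to library compounds with dopamine controls for 90 minutes at 37 degrees C before luminescent detection.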
DRD3 agonist: agonists of human D3 dopamine receptor; hit rate 0.58% among 410,000; D3R DiscoveRx beta-arrestin cells, luminescence, 90 min; P35462; max activation, %; AID 652048; in the data active = max activation above about 30%; note: 0% is about no effect
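Agonist-mode cell screen: cells plated at 1500/well and incubated overnight at 37 °C, then exposed to library compounds for 90 min at 37 °C. Detection reagent was added for 30–60 min at room temperature, and luminescence was read.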
The depositor's hits bear a star; u = inconclusive; x = no result given.

SMILES | D1 antag | D1 ag | D1 potentiator | DRD3 antagonist | DRD3 agonist
COc1cc(C(=S)N2CCOCC2)cc(OC)c1OS(=O)(=O)c1ccc(C)cc1 | 7.0 | 3.7 | -3.1 | 0.5 | 2.1
CCOc1cccc2cc(S(=O)(=O)c3ccccc3F)c(=O)oc12 | 0.9 | 2.2 | 1.9 | x | -7.0
Cc1ccc(CNC(=O)C2CCCN(c3nc4c(C)cc(C)cc4s3)C2)cc1 (centres undefined) | 12.8 | -0.4 | -1.2 | x | 2.1
CCCCOC(=O)c1ccc(NC(=O)c2ccc3c(c2)CCCN3S(C)(=O)=O)cc1 | -5.1 | 23.9 | -1.6 | x | -0.8
O=C(Nc1ccc(-c2nc3ccccc3s2)c(O)c1)c1ccc(Br)cc1 | -33.3* | -0.4 | 2.4 | x | 2.5
COc1ccc(C)cc1NC(=O)C1CCN(S(=O)(=O)c2ccc3[nH]c4c(c3c2)CCCCC4)CC1 | -12.0 | 4.2 | -3.1 | x | 0.8
COc1cc(/C=C(/C#N)C(=O)Nc2ccc(C)cc2)ccc1Oc1nc(Cl)ncc1F | -30.5* | 6.9 | -5.2 | -5.6 | -0.9
O=C(c1cnsn1)N1CCC(CO)(Cc2cccc(F)c2)CC1 | -0.5 | 0.6 | 2.8 | 1.2 | 13.2
Fc1ccc(-c2ccc(Nc3cccc(F)c3)nn2)cc1 | -34.4* | 1.9 | -10.3 | 15.6 | 0.4
COc1ccc(CC(=O)OCC(=O)N2CCCc3ccccc32)cc1 | -41.5* | 3.9 | -3.4 | -22.8 | 1.2
COc1ccccc1N1CCN(C(=O)C2C3C=CC4(CN(Cc5ccccc5Cl)C(=O)C24)O3)CC1 (centres undefined) | -34.6* | 2.7 | -8.5 | 14.8 | 9.2
COC(=O)C(C)Oc1ccc(Cc2ncc(C(F)(F)F)cc2Cl)cc1 (centres undefined) | -36.8* | 13.9 | -10.4 | 0.7 | -3.0
CCOC(=O)c1cc(S(=O)(=O)NCc2ccccc2)[nH]n1 | 2.1 | -0.3 | 4.8 | x | -11.6
Cc1cc(OCC(=O)Nc2ccncc2)c(C)cc1Br | -33.1* | 19.5 | -12.3 | 40.2 | -9.4
COc1ccc(C(CCNCc2ccc(OC(C)C)cc2)c2ccccc2OC)cc1 (centres undefined) | 10.1 | 58.7* | 3.1 | 14.7 | -10.0
CNC(=O)COc1ccc(Nc2nnc(-c3ccc(C)c(S(=O)(=O)NC(C)(C)C)c3)c3ccccc23)cc1 | -31.5* | -1.6 | -1.9 | x | -2.0
CC1(C)CC(=O)C(C=Nc2ccc(C(=O)c3ccccc3)cc2N=CC2=C(O)CC(C)(C)CC2=O)=C(O)C1 | -14.1 | 86.2* | -0.5 | -118.5* | -24.2
Cn1c(=O)c([N+](=O)[O-])c(NCCCn2ccnc2)c2ccccc21 | -5.0 | 1.9 | 2.1 | -0.3 | -9.3
CCc1ccc(NC(=O)CSc2nc3n[nH]c(C)c3c(=N)n2-c2cccc(OC)c2)cc1 | 2.1 | 1.7 | -6.2 | 9.7 | -3.8
Cc1nccn1CCOc1ccccc1Cl | -34.5* | 7.2 | -7.4 | -22.2 | -8.3
CN(C)S(=O)(=O)N(CC(=O)NCc1ccccc1)c1ccccc1 | -19.1 | 0.8 | 0.9 | -21.2 | -18.4
C/C=C(/C)C(=O)O[C@@H]1c2cc3c(c(OC)c2-c2c(cc(OC)c(OC)c2OC)[C@@H](OC(C)=O)[C@@H](C)[C@H]1C)OCO3 | -62.1* | 3.1 | -3.4 | -4.2 | 2.4
Cc1ccc(C(=O)OCCOc2cccc(Cl)c2)cc1S(=O)(=O)N1CCOCC1 | -14.8 | 31.0* | -2.1 | 5.2 | -0.3
Cc1ccc(C(=O)CC(=O)c2ccccc2C)c(O)c1 | -0.6 | 0.4 | 3.5 | -50.3* | 11.5
S=C(NCCc1ccccc1)N1CCC2CC1c1cc(-c3ccc4c(c3)OCO4)ccc12 (centres undefined) | x | x | x | 47.5 | 1.5
SMILES | D1 antag | D1 ag | D1 potentiator | DRD3 antagonist | DRD3 agonist
CC1(C(=O)NS(=O)(=O)c2cccc(F)c2)CCN1C(=O)Cc1cccc2ccccc12 (centres undefined) | x | x | x | 6.1 | 1.0
CCCCN(C=O)c1c(CC)nc2ccc(C(=O)N3CCN(C(C)=O)CC3)cn12 | x | x | x | 17.9 | 9.8
CC(C)(COP(=O)(O)OP(=O)(O)OC[C@H]1O[C@@H](n2cnc3c(N)ncnc32)[C@H](O)[C@@H]1OP(=O)(O)O)C(O)C(=O)NCCC(=O)NCCS (some centres undefined) | x | x | x | x | -12.2
COc1ccccc1NC(=O)CSc1nc2c(oc3ccccc32)c(=O)n1C | -12.2 | 3.6 | -5.3 | 67.4 | 31.2*
NC(=O)CC(NC(=O)Cc1ccc(Br)cc1)c1ccc(N2CCc3ccccc3C2)c([N+](=O)[O-])c1 (centres undefined) | -7.7 | 2.4 | -0.9 | -29.6 | -41.4
COC/C=C/C1=CC2=CC(=O)C(C)(OC(=O)c3cnc4ccccc4n3)C(=O)C2=CN1Cc1ccc(OC)cc1 (centres undefined) | 4.9 | 4.5 | 0.2 | -19.6 | -15.8
O=C(O)CCCN1C(=O)C2C3CCC(C3)C2C1=O (centres undefined) | x | x | x | -73.4* | 3.1
Cc1ccc(Nc2nnc(SCC(=O)c3ccc(O)cc3O)s2)cc1 | 0.1 | 0.9 | 7.8 | -4.2 | 0.7
COC(=O)c1ccccc1NC(=S)NC(NC(=O)c1ccco1)C(Cl)(Cl)Cl (centres undefined) | -22.8 | 6.1 | -1.2 | 12.0 | -6.8
CCCOc1ccc(N2C(=O)CC(N3CCN(c4nc5ccccc5s4)CC3)C2=O)cc1 (centres undefined) | -30.8* | 3.0 | 2.7 | 2.6 | 4.7
COc1ccc(-c2noc(CN(C)CCC3CCCCO3)n2)cc1 (centres undefined) | 14.2 | 4.7 | -5.1 | 10.3 | 34.7*
COc1ccc(CC(=O)OCC(=O)N2CCN(S(=O)(=O)c3ccc(C)cc3C)CC2)cc1 | -89.9* | 5.3 | -6.2 | 16.1 | 3.2
C/C(=N\Nc1nc2ccccc2[nH]1)c1ccc(Cl)s1 | 2.7 | 0.5 | -10.8 | -3.7 | -2.4
Cc1ccccc1C(=O)NCCc1sc(-c2ccc(Cl)cc2)nc1C | -37.6* | 2.3 | -3.4 | x | -13.3
O=C(NCCCN1CCN(c2ccccc2F)CC1)c1nnc(Cc2ccc(Cl)cc2Cl)o1 | -54.5* | 20.9 | -4.3 | x | 11.5
Clc1cccc(-c2ccc(/C=N/n3cnnc3)o2)c1 | -33.3* | -1.0 | -4.4 | -13.3 | -14.5
COc1ccc(/C=N/OCC(=O)Nc2cc(C)on2)cc1OC | 1.8 | 1.5 | 3.9 | 18.1 | 30.3*
Cc1cccc(OCC(=O)NCc2cc(C)nc3ccccc23)c1 | -33.7* | 12.7 | -6.2 | -7.9 | -4.4
COC(=O)c1ccccc1Oc1cnc2ccccc2n1 | -10.7 | -0.1 | -10.1 | -1.0 | 8.2
COC(=O)c1ccccc1NC(=O)C1=CC(c2ccc3c(c2)OCO3)=NS(=O)(=O)N1C | -8.3 | 0.3 | 1.9 | x | 4.5
Cc1ccccc1Nc1c(-c2ccc(N3CCOCC3)cc2)nc2ccccn12 | 17.2 | -2.1 | 2.0 | x | 0.7
O=C(NCc1ccco1)c1cccc2c1C(=O)c1ccc(N3CCC(Cc4ccccc4)CC3)cc1S2(=O)=O | x | x | x | 68.3 | 30.7*
O=[N+]([O-])c1ccc(Sc2ccccn2)nc1 | -67.6* | 1.6 | 5.7 | -1.6 | 1.8
CNC(=O)C1CCN(S(=O)(=O)c2c(C)noc2/C=C/c2ccc(OC)cc2)CC1 | -3.9 | 0.5 | -1.3 | -18.7 | 1.6
CC1=CN(S(=O)(=O)c2ccc(C)cc2)C[C@@H]2[C@H]3CC[C@H](C3)[C@H]12 | x | x | x | -65.0* | -54.1

Source: PubChem BioAssay (National Center for Advancing Translational Sciences (NCATS))
